Screening results from PubChem BioAssay.
TNAP act mid DEA – human TNAP enzyme activators, primary screen, biochemical, luminescent, intermediate phosphate acceptor level; Alkaline phosphatase, tissue-nonspecific isozyme (Homo sapiens), P05186; purified TNAP, CDP-star luminescence, 100 mM DEA, 30 min; stronger effect = higher value; scale: 0 levamisole-inhibited, 1 vehicle-only enzyme; activation factor at 20 µM; 64,000 tested, under 10 active; AID 813, 2007;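 active means activation factor of at least 2 at 20 µM, relative to controls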
MKP-1 inh – MKP-1 phosphatase inhibitors, primary screen, biochemical, in vitro; Dual specificity protein phosphatase 1 (Homo sapiens), P28562; recombinant MKP-1, OMFP hydrolysis fluorescence; inhibition, %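 (compounds tested at a single concentration somewhere between 10 and 100 µM)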; 65,000 compounds, 0.15% hits;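 active means inhibition above about 50%, limit read from the data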;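 further: 0% = DMSO max control wells and 100% = wells with enzyme stopped by NaOH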
PLAP activator – PLAP enzyme activators, biochemical, luminescence, HTS; activation fold at 20 µM; AID 696, 2007; 96,000 compounds, 1.2% hits; purified PLAP enzyme, luminescent substrate read-out; stronger effect = higher value; in the data active means activation fold above about 2
Target sequence (P05187 whole entry, looked up): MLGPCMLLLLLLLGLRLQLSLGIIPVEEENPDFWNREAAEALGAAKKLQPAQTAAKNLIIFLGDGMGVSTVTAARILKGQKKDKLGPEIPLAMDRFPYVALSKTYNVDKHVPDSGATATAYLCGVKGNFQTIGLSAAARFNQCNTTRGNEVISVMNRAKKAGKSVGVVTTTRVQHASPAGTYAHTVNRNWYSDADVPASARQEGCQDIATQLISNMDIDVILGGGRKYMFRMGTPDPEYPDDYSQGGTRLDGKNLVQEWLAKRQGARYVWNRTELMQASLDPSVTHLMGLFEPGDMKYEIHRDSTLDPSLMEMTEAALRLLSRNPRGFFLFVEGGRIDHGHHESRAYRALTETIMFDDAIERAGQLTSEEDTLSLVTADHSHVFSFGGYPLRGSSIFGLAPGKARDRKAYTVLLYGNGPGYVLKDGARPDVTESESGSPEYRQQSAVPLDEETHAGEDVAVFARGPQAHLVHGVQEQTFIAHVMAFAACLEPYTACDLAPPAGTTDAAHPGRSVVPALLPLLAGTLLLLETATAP
Cdc25B inh – inhibitors of Cdc25B phosphatase catalytic domain, primary screen, biochemical, OMFP fluorescence; 65,000 compounds, 0.1% hits; inhibition, %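 (compounds tested at 10 µM final in the well)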; recombinant Cdc25B, OMFP fluorescence Ex485/Em525; M-phase inducer phosphatase 2 (Homo sapiens), P30305; in the data active means inhibition above about 50%
Hsp90 inh – tumor Hsp90 inhibitors, primary screen, cell lysate, fluorescence polarization, NCI-N417 lysate | Heat shock protein HSP 90-alpha (Homo sapiens), P07900 | Cy3B-geldanamycin FP displacement | inhibition, % at 30 µM | 64,000 compounds, 0.35% hits;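 active means inhibition above 50%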;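 further: 0% = tracer plus lysate wells and 100% = tracer alone without lysate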
HePTP inh – inhibitors of human HePTP phosphatase, primary screen, biochemical, absorbance, leukemia target; recombinant HePTP phosphatase activity, OD absorbance; inhibition, % at 20 µM; 110,000 compounds, 0.64% hits; AID 521, 2006; in the data active means inhibition above about 50%;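 further: plate controls were vehicle for no effect and reference inhibitor for full effect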
* marks the source's active call; other numbers are inactive results. Shown are actives, neighbours in structure and some others; about 1.5% of the full set was active somewhere.

Screening COc1ccc(OC)c(C(=O)CSc2nc3ncccc3[nH]2)c1 returned TNAP act mid DEA 0.4, MKP-1 inh -9, PLAP activator 2.8*, Cdc25B inh -2, Hsp90 inh -4 and HePTP inh -9.
For Cc1ccc(-n2nnnc2SCC(=O)NNC(=O)c2ccco2)c(C)c1 the results were PLAP activator 2*.
Screening COc1ccc(N2C(=O)NC(=O)/C(=C\c3ccccc3Cl)C2=O)cc1 returned HePTP inh -4.
`COc1cccc(C2C(C(=O)Nc3ccccc3)=C(C)N=c3s/c(=C\c4cccs4)c(=O)n32)c1` (centres undefined) gave HePTP inh 4.
For COc1ccc(C(=O)Nc2sc3c(c2C(N)=O)CCC(C(C)(C)C)C3)cc1 (centres undefined) the results were HePTP inh 8.
Screening Cc1cccc(N2CCN(C(=O)CCc3nc4ccccc4[nH]3)CC2C)c1 (centres undefined) returned PLAP activator 2.2*.
`O=C(Nc1ccc2nc(-c3ccc4nc[nH]c4c3)[nH]c2c1)c1cccs1` gave PLAP activator 2.1*.
Screening Cn1c(=O)c(C(=O)Nc2ncccc2O)c(O)c2ccccc21 returned TNAP act mid DEA 1, MKP-1 inh 8, PLAP activator 2.2*, Cdc25B inh -6 and HePTP inh -6.
Screening CC(C)(C)C1(C)OC(O)(C(F)(F)C(F)F)CC1=O (centres undefined) returned HePTP inh 104*.
Oc1ccc(CN2CCc3ccccc3C2)c2cccnc12 was read as PLAP activator 2.1*.
For COc1ccc(/C(C)=N/NC(=O)c2nc(C)cc(C)n2)cc1 the results were PLAP activator 2*.
COc1ccc(NC(=O)C(=O)N/N=C/c2ccccc2O)cc1 was read as HePTP inh 5.
Cc1cccc(NC(=O)CSc2nnc(-c3ccc(S(=O)(=O)N4CCCC4)cc3)o2)c1 was read as TNAP act mid DEA 0.9, MKP-1 inh -36, PLAP activator 2.1*, Cdc25B inh 4, Hsp90 inh 3 and HePTP inh 1.
Screening O=c1c2c(nc3cc(-c4ccco4)[nH]n13)CCS2 returned HePTP inh 100*.
Screening Cc1ccc(C(=O)Nc2ccc(Cc3ccncc3)cc2)cc1C returned HePTP inh -4.
CCc1ccc(-n2c(O)cnc2Nc2nc(C)cc(C)n2)cc1 was read as TNAP act mid DEA 1.2, MKP-1 inh -8, PLAP activator 2.7*, Cdc25B inh -3, Hsp90 inh 0 and HePTP inh 3.
Screening CCOc1ccc(N(CC(=O)N2CCCCC2)S(=O)(=O)c2ccc(Br)cc2)cc1 returned HePTP inh 5.
CCc1nnc(NC(=O)c2ccc(Cl)cc2Cl)s1 was read as HePTP inh 5.
`Nc1n[nH]c(N)c1N=Nc1ccccc1F` gave HePTP inh 103*.
Screening COc1cccc(N2C(=O)C(=O)/C(=C(\O)c3ccccc3)C2c2cccc(F)c2)c1 (centres undefined) returned HePTP inh 2.
For Cc1sc2nc(CN3CCCC3)nc(N3CCC(C(N)=O)CC3)c2c1C the results were PLAP activator 2*.
